In PubChem BioAssay:

assay: small-molecule binders of probe aNOTCH3, primary screen, biochemical, small-molecule microarray, 635/667 nm fluorescence (AID 1120); settings: higher = more signal;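 note: probe is a biotin-tagged antibody raised against NOTCH3 rather than NOTCH3 protein; score merges spot fluorescence near 667 nm with spot signal to noise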

| SMILES | composite z-score |
| --- | --- |
| [N-]=[N+]=Nc1ccccc1C[C@@]1(C(=O)N2CCOCC2)N=C(c2ccc(OCCCO)cc2)O[C@@H]1c1ccccc1 | 0.457 |
| [N-]=[N+]=Nc1ccccc1C[C@]1(C(=O)O)COC(c2ccc(OCCCO)cc2)=N1 | 0.0116 |
| COCCOC(=O)N1C(=O)[C@@]2(c3cc(C#CC4=CCCCC4)ccc31)[C@H](c1ccccc1OCCO)N1[C@H](c3ccccc3)[C@H](c3ccccc3)OC(=O)[C@H]1[C@@H]2C(=O)N1CCN(c2ncccn2)CC1 | 0.212 |
| O=C1O[C@@H](c2ccccc2)[C@@H](c2ccccc2)N2[C@@H](c3ccc(OCCO)cc3)[C@]3(C(=O)Nc4ccc(C#CC5=CCCCC5)cc43)[C@@H](C(=O)NC[C@H](O)c3ccccc3)[C@H]12 | 1.03 |
| [N-]=[N+]=Nc1ccccc1C[C@]1(C(=O)NCCN2CCOCC2)COC(c2ccc(OCCCO)cc2)=N1 | -0.0745 |
| O=C1OCCC=C[C@H]2OC34C=CCN(Cn5nnc6ccccc65)C(=O)[C@H]3N(CCCO)C(=O)[C@@H]4C12 (stereo not given in full) | -0.353 |
| CC(C)[Si](C#C[Si](C(C)C)(C(C)C)C(C)C)(O[C@H](c1ccccc1)c1cn(Cc2ccccc2)nn1)C(C)C | 0.143 |
| CC(C)N1C(=O)C[C@@](C(=O)O)(c2ccc([N+](=O)[O-])cc2)[C@H]1c1ccc(CO)cc1 | -0.0947 |
| C=CCC(OC(C)=O)[C@@H]1[C@@H](N(Cc2ccc(-c3ccccc3)cc2)C(=O)c2ccc(-c3ccccc3)cc2)c2cc(OCCCO)ccc2N1C(=O)c1ccc2ccccc2c1 (stereo not given in full) | -0.0208 |
| COc1ccc([Si](C)(C)[C@@H]2[C@@H](CCO)O[C@]3(C(=O)N(Cc4ccccc4)c4ccc(N5CCOC5=O)cc43)[C@H]2C)cc1 | -0.0647 |
| [N-]=[N+]=Nc1ccccc1C[C@]1(C(=O)NCC(O)CO)COC(c2ccc(OCCCO)cc2)=N1 (stereo not given in full) | 0.0339 |
| CN(C)CCCCCCNC(=O)[C@@H]1C[C@@H]2C(=O)N3CCC[C@H]3C(=O)N2[C@@H]1c1cccc(OCCO)c1 | 0.278 |
| CCOC(=O)C[C@H]1[C@H](OC(=O)c2cc3ccccc3oc2=O)[C@@H](NC(=O)c2ccccc2)c2cc(OCCCO)ccc2N1C(=O)c1ccccc1 | -0.0199 |
| O=C1C2C=CC(C(O)c3cccc(O)c3)N(Nc3ccc([N+](=O)[O-])cc3)C2C(=O)N1c1ccccc1 (stereo not given) | 0.0116 |
| C=CC[C@@]1(C(=O)NCCCOC)N=C(c2ccc(OCCCO)cc2)O[C@@H]1c1ccccc1 | 0.169 |
| CCCCC(=C=CC[C@H](O)c1ccc(OCCO)cc1)CCO | -0.121 |
| C=C(C(=O)CC[C@H](OC(=O)c1ccccc1-c1ccccc1C(=O)O)c1cccc(OCCO)c1)C(C)C | -0.185 |
| COC(=O)[C@]1(CCS(=O)(=O)c2ccccc2)N=C(c2ccc(OCCCO)cc2)O[C@@H]1c1ccccc1N=[N+]=[N-] | 0.359 |
| C=C(/C(=C/C[C@H](OC(=O)c1ccncc1)c1ccc(CO)o1)c1cnc2ccccc2c1)C(C)C | 0.169 |
| CC[C@@H]1C=C(C(=O)O)[C@H](c2ccc(C#N)cc2)N1S(=O)(=O)c1ccc(C)cc1 | -0.0077 |
| CCCCCCCCCCC(O)C1C=CC2C(=O)N(c3ccccc3)C(=O)C2N1Nc1ccc(C#N)cc1 (stereo not given) | 0.286 |
| CC[C@@H]1C=C(C(=O)O)[C@H](c2ccccc2)N1S(=O)(=O)c1ccc(C)cc1 | 0.191 |
| O=C1O[C@H](c2ccccc2)[C@H](c2ccccc2)N2[C@H]1[C@@H](C(=O)O)[C@]1(C(=O)Nc3ccc(C#CCCO)cc31)[C@H]2c1ccccc1OCCO | -0.19 |
| O=C1C2C=CC(C(O)c3ccco3)N(Nc3ccccc3F)C2C(=O)N1c1ccccc1 (stereo not given) | 0.101 |
| COc1ccc([Si](C)(C)[C@@H]2[C@@H](CCO)O[C@]3(C(=O)N(Cc4cccc(NC(=O)[C@H](C)O)c4)c4ccccc43)[C@H]2C)cc1 | -0.147 |
| CC(C)N1C(=O)C[C@@](C(=O)NC2CC2)(c2ccc([N+](=O)[O-])cc2)[C@H]1c1ccc(CO)cc1 | -0.339 |
| Oc1ccc2cc[n+](Cc3cc4c(cc3Br)OCO4)cc2c1 | -0.333 |
| CCOC(=O)C[C@H]1[C@H](OC(=O)c2ccc(-c3ccccc3)cc2)[C@@H](NC(=O)CC(C)C)c2cc(OCCCO)ccc2N1C(=O)c1ccc2ccccc2n1 | 0.041 |
| CCCCC(CC)C(O)C1C=CC2C(=O)N(c3ccccc3)C(=O)C2N1Nc1ccccc1F (stereo not given) | 0.225 |
| CCOC(=O)C[C@H]1[C@H](OC(=O)c2ccccc2-c2ccccc2)[C@@H](NC(=O)c2ccc3ccccc3n2)c2cc(OCCCO)ccc2N1C(=O)Cc1ccc(OC)cc1 | 0.033 |
